Laboratory results: PubChem BioAssay (NCATS)
“And” between values parts separate entries of the source, which are not always exact repeats. Identical values can stand only once. A number with no mark means an inactive call. Results filed as inconclusive are left out. The source made the active and inactive calls. The call rests on the fitted dose curve; in most records, active means well fitted curve in the direction sought with a large enough effect; inconclusive means small, poorly fitted or top-dose-only effect, or another doubt; inactive means no such curve, though single readings can be large or run the other way.

biological target: T1, Hexokinase-4 (Homo sapiens) + Glucokinase regulatory protein (Homo sapiens) (UniProt P35557+Q14397); assay: qHTS assay for inhibitors of recombinant human GCK-GKRP interaction: Diaphorase-coupled assay (AID 743205); settings: G6PDH/diaphorase resorufin fluorescence; series mostly up to 57.5 µM; activity change, positive = activation: at the top concentration
How it was run: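 Compounds pre-incubated 20 min with substrate, then 10 nM GST-GCK with 10 nM FLAG-GKRP added. GCK activity coupled via G6PDH and diaphorase to resorufin (5 mM glucose, 0.4 mM ATP, 0.15 mM NADP+, pH 7.6), read kinetically over 30 minutes at Ex 525/Em 590 nm.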

T1 sequence (P35557 whole entry, looked up): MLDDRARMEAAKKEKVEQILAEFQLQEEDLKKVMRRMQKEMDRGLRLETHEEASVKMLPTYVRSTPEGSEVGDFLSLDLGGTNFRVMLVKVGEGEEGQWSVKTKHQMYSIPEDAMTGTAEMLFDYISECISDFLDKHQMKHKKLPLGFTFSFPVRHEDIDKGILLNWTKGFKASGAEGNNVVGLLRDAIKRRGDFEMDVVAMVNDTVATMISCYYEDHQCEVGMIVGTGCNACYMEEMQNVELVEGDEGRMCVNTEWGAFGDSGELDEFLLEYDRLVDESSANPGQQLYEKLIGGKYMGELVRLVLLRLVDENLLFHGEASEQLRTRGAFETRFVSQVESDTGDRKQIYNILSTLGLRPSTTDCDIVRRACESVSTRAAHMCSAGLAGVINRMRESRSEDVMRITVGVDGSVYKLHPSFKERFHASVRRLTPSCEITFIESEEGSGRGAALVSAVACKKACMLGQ
T1 sequence (Q14397 whole entry, looked up): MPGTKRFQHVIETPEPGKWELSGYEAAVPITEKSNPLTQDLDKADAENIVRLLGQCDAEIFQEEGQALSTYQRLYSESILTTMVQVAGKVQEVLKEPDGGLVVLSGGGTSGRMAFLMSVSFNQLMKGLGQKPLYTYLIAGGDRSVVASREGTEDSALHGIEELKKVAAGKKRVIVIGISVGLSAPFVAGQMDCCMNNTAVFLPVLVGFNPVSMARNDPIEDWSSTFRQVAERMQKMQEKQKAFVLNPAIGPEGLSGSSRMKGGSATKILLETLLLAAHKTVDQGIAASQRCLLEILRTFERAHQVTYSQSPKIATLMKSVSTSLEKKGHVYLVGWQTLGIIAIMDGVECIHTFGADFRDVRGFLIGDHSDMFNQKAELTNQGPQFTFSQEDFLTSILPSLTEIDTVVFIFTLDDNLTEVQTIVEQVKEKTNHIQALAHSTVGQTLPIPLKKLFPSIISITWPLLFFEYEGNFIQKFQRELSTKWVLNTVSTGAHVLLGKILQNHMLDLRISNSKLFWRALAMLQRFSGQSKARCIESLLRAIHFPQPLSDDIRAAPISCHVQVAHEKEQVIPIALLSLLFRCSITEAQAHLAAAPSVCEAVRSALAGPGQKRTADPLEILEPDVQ

Structure (SMILES) | activity change, positive = activation [%] | outcome
CC(NC(C)(C)C)C(=O)c1cccc(Cl)c1 (stereo not given) | -1.63 | –
CN1C(=O)CCS(=O)(=O)C1c1ccc(Cl)cc1 (stereo not given) | -4.46 | –
CCC1(c2ccc(N)cc2)CCC(=O)NC1=O (stereo not given) | -3.23 | –
CC(C)N(CCC(C(N)=O)(c1ccccc1)c1ccccn1)C(C)C (stereo not given) | – | inactive
O=C(CCCN1CCC2(CC1)C(=O)NCN2c1ccccc1)c1ccc(F)cc1 | 1.71 | –
COc1ccc2c(c1OC)C(=O)O[C@H]2[C@@H]1c2cc3c(cc2CCN1C)OCO3 | -2.03 | –
CCCCC/C=C\C/C=C\C/C=C\C/C=C\CCCC(=O)NCC(=O)O | -1.57 | –
Cc1ncsc1CCCl | -5.31 | –
C=C(C)[C@H]1CN[C@H](C(=O)O)[C@H]1CC(=O)O | -2.88 | –
CC(C)(C)NCC(O)c1ccccc1Cl (stereo not given) | -2.61 | –
O=c1[nH]oc2c1CCNC2 | -0.294 | –

biological target: T1, Hexokinase-4 (Homo sapiens) + Glucokinase regulatory protein (Homo sapiens); assay: qHTS assay for inhibitors of recombinant human GCK-GKRP interaction: ADP-Glo assay (AID 743206); settings: ADP-Glo luminescence, 60 min, 0% = vehicle-only wells with enzyme present; series mostly up to 76.9 µM; activity, positive = activation: at the top concentration;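 further: plate controls were DMSO plus enzyme for no effect and no enzyme for full effect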
How it was run: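 Pin-transferred compounds meet a 15 nM GST-GCK/15 nM FLAG-GKRP/2 uM S6P mix (dispense concentrations). ATP is then added to 0.4 mM final with 5 mM glucose, and the reaction runs 60 min at room temperature. ADP is quantified luminescently.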

Structure (SMILES) | activity, positive = activation [%] | outcome
CC(NC(C)(C)C)C(=O)c1cccc(Cl)c1 (stereo not given) | 2.8 | –
CN1C(=O)CCS(=O)(=O)C1c1ccc(Cl)cc1 (stereo not given) | 1.19 | –
CCC1(c2ccc(N)cc2)CCC(=O)NC1=O (stereo not given) | 3.2 | –
CC(C)N(CCC(C(N)=O)(c1ccccc1)c1ccccn1)C(C)C (stereo not given) | – | inactive
O=C(CCCN1CCC2(CC1)C(=O)NCN2c1ccccc1)c1ccc(F)cc1 | 2.08 | –
COc1ccc2c(c1OC)C(=O)O[C@H]2[C@@H]1c2cc3c(cc2CCN1C)OCO3 | 2.68 | –
CCCCC/C=C\C/C=C\C/C=C\C/C=C\CCCC(=O)NCC(=O)O | 11.1 | –
Cc1ncsc1CCCl | 1.33 | –
C=C(C)[C@H]1CN[C@H](C(=O)O)[C@H]1CC(=O)O | 4.57 | –
CC(C)(C)NCC(O)c1ccccc1Cl (stereo not given) | 1.81 | –
O=c1[nH]oc2c1CCNC2 | 3.61 | –

tested on: not listed separately; assay: qHTS Assay for Identifying Gametocytocidal Compounds (AID 743244); further: potency means the concentration at half of the fitted maximal effect;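 on max response: on the % scale 0 is the no-effect control and ±100 the full control effect; actives lower the fluorescent signal which means gametocytes are killed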; settings: P. falciparum 3D7 stage III-V gametocytes, alamarBlue, 72 h; max response: stronger effect = lower value
How it was run: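 Stage III–V gametocytes of P. falciparum 3D7 were seeded at 20,000 cells/well onto pre-dispensed compounds. After 72 h, 37 °C, 5% CO2, alamarBlue was added for another 24 h.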

Structure (SMILES) | max response | Potency
Cc1nnc2n1-c1ccc(Cl)cc1C(c1ccccc1)=NC2 | 35.3% | –
CC(C)c1c(CN(C)C(C)Cc2ccccc2)n(C)n(-c2ccccc2)c1=O (stereo not given) | 12.8% | –
CCN(CCO)CCn1c(Cc2ccccc2)nc2c1c(=O)n(C)c(=O)n2C | 2.54% | –
CCCCCCCCCC(=O)O[C@H]1CC[C@H]2[C@@H]3CCC4=CC(=O)CC[C@@H]4[C@H]3CC[C@]12C | 5.38% | –
CC(NC(C)(C)C)C(=O)c1cccc(Cl)c1 (stereo not given) | -0.241% and 10.5% | –
CN1C(=O)CCS(=O)(=O)C1c1ccc(Cl)cc1 (stereo not given) | -2.23% and 6.27% | –
CC(=O)N1CCN(c2ccc(OC[C@H]3CO[C@](Cn4ccnc4)(c4ccc(Cl)cc4Cl)O3)cc2)CC1 | 0.452% | –
NC1=NC(=O)C(c2ccccc2)O1 (stereo not given) | -7.8% | –
CCC1(c2ccc(N)cc2)CCC(=O)NC1=O (stereo not given) | 3.2% and 30.1% | –
CC(C)N(CCC(C(N)=O)(c1ccccc1)c1ccccn1)C(C)C (stereo not given) | 11.9% and -6.08% and 19.7% | –
O=C(CCCN1CCC2(CC1)C(=O)NCN2c1ccccc1)c1ccc(F)cc1 | -9.38% and 8.83% | –
COc1ccc2c(c1OC)C(=O)O[C@H]2[C@@H]1c2cc3c(cc2CCN1C)OCO3 | 10.8% and 14.8% | –
COc1ccc2c3c1O[C@H]1[C@H](O)CC[C@H]4[C@@H](C2)N(C)CC[C@@]341 | -0.489% | –
O=C1Nc2ccc(Cl)cc2C(c2ccccc2Cl)=NC1O (stereo not given) | 16.1% | –
CCCCC/C=C\C/C=C\C/C=C\C/C=C\CCCC(=O)NCC(=O)O | -2.03% and 7.82% | –
Cc1ncsc1CCCl | 5.08% and 26.9% | –
C=C(C)[C@H]1CN[C@H](C(=O)O)[C@H]1CC(=O)O | 5.55% and 38.6% | –
COc1cc(CC(C)N)cc(OC)c1OC (stereo not given) | 4.71% | –
c1ccc(CN2CCNCC2)cc1 | 8.43% | –
CNCC(=O)c1ccc(O)c(O)c1 | 39.9% | –
CC(=O)OCC1=C(C(=O)O)N2C(=O)[C@@H](N)[C@H]2SC1 | -3.04% | –
CC(C)(C)NCC(O)c1ccccc1Cl (stereo not given) | -5.65% and 5.12% | –
CC(C)C[C@H]1C(=O)N2CCC[C@H]2[C@]2(O)O[C@](NC(=O)[C@@H]3C=C4c5cccc6[nH]c(Br)c(c56)C[C@H]4N(C)C3)(C(C)C)C(=O)N12 | – | 22.4 µM (active) and 1.26 µM (active)
CC(Cc1ccccc1)NCCn1cnc2c1c(=O)n(C)c(=O)n2C (stereo not given) | -2.49% | –
NNc1ccccc1 | -4.92% | –
O=c1[nH]oc2c1CCNC2 | 1.24% and 27.1% | –
CN1C(=O)CC(=O)N(c2ccccc2)c2cc(Cl)ccc21 | 16.1% | –
CCOc1ccc(NS(=O)(=O)c2ccc(N)cc2)nn1 | 42.3% | –
